Laboratory results published in ChEMBL document CHEMBL3988442, “University of Dundee, Small-Polar-MMV Screening Library” (2021).
The whole screen tested about 48,000 compounds, of which about 13,000 (27%) showed an effect of 50% or more. Some of the results follow.

System: Wolbachia pipientis
Assay: Anti-Wolbachia Cell-Based Screen
Type: functional
Parameters: scale not given: in the data most compounds retested in dose-response had high values
Settings: 5 µM

With CN(C)C(=O)[C@@H]1CC[C@@H]2[C@@H](CCN2Cc2ccccn2)O1.O=C(O)C(F)(F)F.O=C(O)C(F)(F)F as the compound, how does the “Percent Effect” value read?
The value was -15.27%.

With Cc1cc(C(=O)N[C@H]2COC[C@@H]2N2CCOCC2)c2ccc(F)cc2n1 as the compound, how does the “Percent Effect” value read?
Its value is -11.09%.

For Clc1ccccc1CNC(Cn1cncn1)c1ccccc1 (centres undefined), which “Percent Effect” value is on record?
Its value is -5.969%.

Which “Percent Effect” value does the source give for Cc1cc(CN2C[C@@H]3CN(C(=O)c4ccsc4)CCO[C@@H]3C2)no1.O=C(O)C(F)(F)F here?
Its value is 15.19%.

Which “Percent Effect” value does the source give for Cc1ccc(NC(=O)CNC(C)Cc2ccsc2)cc1F (centres undefined) here?
Its value is 8.644%.

Cc1cccc(CN2C[C@H](OCc3ccccn3)[C@H]3COC[C@H]32)n1.O=C(O)C(F)(F)F.O=C(O)C(F)(F)F was tested. Which “Percent Effect” value did it give?
The value was 114.7%.

How did the “Percent Effect” value turn out when Cc1ccc(CC(=O)N2CCN(C(C)c3ccccc3F)CC2)cn1 (centres undefined) was run?
The value was 7.645%.

How did the “Percent Effect” value turn out when CN1C(=O)C2(CCNCC2)c2cc(F)ccc21.Cl was run?
Its value is -10.96%.

O=C(O)C(F)(F)F.O=S1(=O)NCC2(CCNCC2)COc2ccccc21 was tested. Which “Percent Effect” value did it give?
Its value is -6.327%.

With O=c1[nH]ccn1CCCN1CC=C(c2cnn(-c3ccccc3)c2)CC1 as the compound, how does the “Percent Effect” value read?
The value was 2.052%.

For O=C(O)C(F)(F)F.O=C(O)C(F)(F)F.c1cncc(COCC2CC[C@H]3[C@H]2OCCN3Cc2ccoc2)c1 (some centres undefined), which “Percent Effect” value is on record?
The value was 109.4%.

CCOC(=O)[C@@H]1[C@@H](c2ccccc2)CN2CCN(S(C)(=O)=O)C[C@H]12 was tested. Which “Percent Effect” value did it give?
The value was 100.2%.

How did the “Percent Effect” value turn out when O=C(O)C(F)(F)F.O=C(O)C(F)(F)F.O=C1CC2(CCN(Cc3cccnc3)C2)CN1c1cncnc1 (centres undefined) was run?
Its value is -5.386%.

Cc1cc(CN2CC[C@H]3C[C@@H](c4nc(C5CC5)cs4)O[C@@H]3C2)no1 was tested. Which “Percent Effect” value did it give?
The value was 106.4%.

With CCCN1C[C@H]2CC[C@@H]1CN(C(=O)Cc1c(C)nc(CC)[nH]c1=O)C2 as the compound, how does the “Percent Effect” value read?
Its value is 6.983%.

With CNC(=O)c1ccc2c(c1)C1(CCN(CC3CC3)CC1)C(=O)N2.O=C(O)C(F)(F)F as the compound, how does the “Percent Effect” value read?
The value was 108.4%.

For Cc1ccc(F)cc1CC(=O)N(CCN1CCOCC1)Cc1ccco1, which “Percent Effect” value is on record?
The value was -4.12%.

For CC(C)CCC(=O)N1C[C@H]2CCN[C@H]2C1, which “Percent Effect” value is on record?
Its value is 107.3%.

With c1cc([C@H]2C[C@@H]3CCN(Cc4nccs4)C[C@H]3O2)ncn1 as the compound, how does the “Percent Effect” value read?
Its value is -0.9402%.

How did the “Percent Effect” value turn out when CN(C)c1nccc(N2CCO[C@H]3CN(Cc4ccsc4)C[C@H]32)n1.O=C(O)C(F)(F)F was run?
Its value is 12.89%.

With Cc1noc(C)c1CN1C[C@H](OCC2CC2)[C@H]2OCCC[C@H]21.O=C(O)C(F)(F)F as the compound, how does the “Percent Effect” value read?
The value was 2.314%.

Which “Percent Effect” value does the source give for O=C(C1CCC1)N1CCC2(CC1)CNCCO2 here?
The value was -23.25%.

For CCc1nc(CC(=O)N2CCCC2CN2CCCC2)cs1 (centres undefined), which “Percent Effect” value is on record?
Its value is -9.906%.

Which “Percent Effect” value does the source give for CC(C)N1CCC2(CC1)C(=O)N(CCN(C)C)c1ccccc12.O=C(O)C(F)(F)F.O=C(O)C(F)(F)F here?
Its value is 103.6%.

How did the “Percent Effect” value turn out when O=C(O)C(F)(F)F.O=C(O)C(F)(F)F.c1ccc(CN2CC[C@H]3CO[C@H](CNc4ncccn4)[C@H]3C2)cc1 was run?
The value was 109.8%.

With COc1ncccc1CN1CC[C@H]2O[C@@H](c3nnc(C)o3)CC[C@H]21 as the compound, how does the “Percent Effect” value read?
The value was -10.73%.

Which “Percent Effect” value does the source give for O=C(C[C@H]1[C@H]2CN(Cc3ccncc3)C[C@@H]12)N1CCCC1.O=C(O)C(F)(F)F.O=C(O)C(F)(F)F here?
The value was 16.46%.

Which “Percent Effect” value does the source give for O=C(c1cn(Cc2ccccc2)c2ncccc12)N1CCCCC1 here?
Its value is 137.3%.

How did the “Percent Effect” value turn out when CC(C)C(NC(=O)c1ccccc1)C(=O)N1CCC2(CC1)OCCO2 (centres undefined) was run?
The value was -14.78%.

Which “Percent Effect” value does the source give for Cn1nc(CN2CCCCC(N)C2)c2c(Cl)cccc21 (centres undefined) here?
The value was -4.304%.

O=C(O)C(F)(F)F.O=C(O)C(F)(F)F.c1cncc(CO[C@H]2CN(Cc3ccco3)[C@@H]3COC[C@H]23)c1 was tested. Which “Percent Effect” value did it give?
The value was 97.44%.

O=C1CSC(c2ccc(O)c(Cl)c2)c2c(n(C3CCOCC3)[nH]c2=O)N1 (centres undefined) was tested. Which “Percent Effect” value did it give?
Its value is 12.23%.

CC(C)(C)n1cc(C(=O)NCCN2CCOCC2)c2cccnc21 was tested. Which “Percent Effect” value did it give?
The value was 135%.

With Cc1ccc(N2CCO[C@H]3CN(Cc4ccccn4)C[C@H]32)nn1.O=C(O)C(F)(F)F.O=C(O)C(F)(F)F.O=C(O)C(F)(F)F as the compound, how does the “Percent Effect” value read?
The value was -12.44%.

Cc1cccc(CN2CCN3C[C@H](Oc4cncnc4)C[C@H]3C2)n1.O=C(O)C(F)(F)F.O=C(O)C(F)(F)F was tested. Which “Percent Effect” value did it give?
Its value is 126.4%.

O=C(N[C@H]1CN(Cc2cccs2)[C@@H]2CCCO[C@H]12)c1cccnc1.O=C(O)C(F)(F)F.O=C(O)C(F)(F)F was tested. Which “Percent Effect” value did it give?
The value was -1.494%.

Which “Percent Effect” value does the source give for COc1ccc(Cl)cc1CC(=O)N1CCN(CC(C)O)CC1 (centres undefined) here?
The value was 112.2%.

Which “Percent Effect” value does the source give for COCCCN1CCCC12CCN(c1ncccn1)CC2.O=C(O)C(F)(F)F here?
Its value is 8.313%.

Which “Percent Effect” value does the source give for Cc1nn(CCNC(C)Cn2cncn2)c(C)c1Cl (centres undefined) here?
Its value is -0.5097%.

With CNS(=O)(=O)CC(=O)NC(C)Cc1ccc(Br)cc1 (centres undefined) as the compound, how does the “Percent Effect” value read?
Its value is -6.603%.

Which “Percent Effect” value does the source give for COc1ccc(C(=O)N2CCOC3(CNCCOC3)C2)c(OC)n1 (centres undefined) here?
The value was -6.762%.

Which “Percent Effect” value does the source give for O=C(c1cccc(-n2cnnn2)c1)N1CCC2(CC1)OCCO2 here?
Its value is 106.4%.

How did the “Percent Effect” value turn out when CC(C)c1nc(CC(=O)N2CCN(C)CC2c2ccccc2)cs1 (centres undefined) was run?
The value was 13.34%.

Which “Percent Effect” value does the source give for CC[C@]12CN3C[C@](C)(CN(C1)C3c1[nH]c(=O)[nH]c(=O)c1C)C2=O (some centres undefined) here?
The value was 105.1%.

For CNC(=O)[C@H]1C[C@@H]2CN(C(=O)c3ccc(C)nc3)C[C@@H]2N1C, which “Percent Effect” value is on record?
The value was -27.99%.

For O=C(O)C(F)(F)F.O=C1[C@H]2CN(Cc3ccco3)C[C@H]2CN1c1cncnc1, which “Percent Effect” value is on record?
The value was 5.677%.

O=C(NC[C@H]1C[C@@H]2CCN1C[C@@H]2CN1CCCCC1)Nc1ccsc1 was tested. Which “Percent Effect” value did it give?
Its value is 3.271%.

How did the “Percent Effect” value turn out when Cl.NC1(c2nc(C(F)(F)F)cc(=O)[nH]2)CCCCC1 was run?
The value was -23.28%.

For O=C1O[C@@H]2CN(Cc3ccsc3)C[C@@H]2N1Cc1ccccn1, which “Percent Effect” value is on record?
Its value is -2.572%.

With CC1CCN(C[C@H]2CN3CC[C@H]2C[C@@H]3CNC(=O)c2ccco2)CC1 as the compound, how does the “Percent Effect” value read?
Its value is -5.154%.

CCc1noc(CC)c1CC(=O)N1CCCC(N2CCCCC2)C1 (centres undefined) was tested. Which “Percent Effect” value did it give?
The value was -13.04%.

How did the “Percent Effect” value turn out when CN(C)Cc1cncc2c1CCN(C1CCOCC1)C2.Cl.Cl.Cl was run?
The value was 89.69%.

Which “Percent Effect” value does the source give for Cc1nc(CC(=O)N(C)C2CCCN(CCc3ccccc3)C2)cs1 (centres undefined) here?
The value was 10.74%.

How did the “Percent Effect” value turn out when O=C(c1ccco1)N1CCN2C[C@H](Oc3cncnc3)C[C@H]2C1 was run?
Its value is 1.787%.

For O=C(Nc1ccccc1)[C@H]1CN2CCC1C[C@@H]2Cn1cc(CO)nn1 (some centres undefined), which “Percent Effect” value is on record?
Its value is -4.286%.

Cc1nocc1C(=O)N1CCOC2(COCCN(CC3CC3)C2)C1 (centres undefined) was tested. Which “Percent Effect” value did it give?
The value was 116%.

How did the “Percent Effect” value turn out when O=C(O)C(F)(F)F.c1cnc(N2CCOCC3(CN(Cc4ccsc4)CCO3)C2)nc1 (centres undefined) was run?
The value was -6.179%.

With COc1cc(CNC(C)Cn2cccn2)cc(OC)c1 (centres undefined) as the compound, how does the “Percent Effect” value read?
Its value is 102.9%.

How did the “Percent Effect” value turn out when O=C(c1cc(F)cc(F)c1)N1C[C@H]2CNC[C@H]2C1 was run?
The value was -1.943%.

How did the “Percent Effect” value turn out when CCN1CCN(Cc2csc(C(C)C)n2)CC1 was run?
Its value is -0.2652%.

For NCC1(c2cccc(C(F)(F)F)c2)CCC1, which “Percent Effect” value is on record?
Its value is 15.34%.

How did the “Percent Effect” value turn out when O=C(O)C(F)(F)F.O=C(O)C(F)(F)F.O=C(c1cccnc1)N1CCN2C[C@H](Oc3cncnc3)C[C@H]2C1 was run?
The value was -8.279%.

For CN1CCN(Cc2ccoc2)Cc2cccnc21, which “Percent Effect” value is on record?
Its value is -15.03%.

Which “Percent Effect” value does the source give for O=C(O)C(F)(F)F.O=C(O)C(F)(F)F.O=C(O)C(F)(F)F.c1ccc(CN2CCCC3(CCN(Cc4cccs4)C3)C2)nc1 (centres undefined) here?
The value was 118.7%.

CN1CCN(Cc2ccco2)Cc2cccnc21 was tested. Which “Percent Effect” value did it give?
Its value is 10.4%.

With Cc1cc(N2CCC(NC(C)Cc3ccsc3)CC2)nc(C)n1 (centres undefined) as the compound, how does the “Percent Effect” value read?
Its value is 1.122%.

Which “Percent Effect” value does the source give for COCCN1CCN(S(=O)(=O)C2CC2)Cc2cccnc21 here?
Its value is 114%.

How did the “Percent Effect” value turn out when CC(=O)N1CCCC2(CN(Cc3ccncc3)CCO2)C1 (centres undefined) was run?
The value was -7.212%.

With CCS(=O)(=O)N1CCN(C)c2ncccc2C1 as the compound, how does the “Percent Effect” value read?
Its value is 97.89%.

With Cc1ccc(C(=O)N2C[C@H](N3CCOCC3)[C@@H]3OCCC[C@@H]32)cn1.O=C(O)C(F)(F)F.O=C(O)C(F)(F)F as the compound, how does the “Percent Effect” value read?
Its value is 103.6%.

Which “Percent Effect” value does the source give for Cc1cc(CC(=O)N2CCN(CC(C)C)[C@@H]3CS(=O)(=O)C[C@@H]32)ccc1F here?
Its value is -16.98%.

Cc1nc(CN2CC[C@H]3[C@H]2CCN3c2ncccn2)cs1.O=C(O)C(F)(F)F.O=C(O)C(F)(F)F.O=C(O)C(F)(F)F was tested. Which “Percent Effect” value did it give?
The value was -7.266%.

Which “Percent Effect” value does the source give for CC(C)(C)CC(=O)N1C[C@H]2CCN[C@H]2C1 here?
The value was 123.1%.

With COCCN1CCCC12CCN(c1ncccn1)CC2.O=C(O)C(F)(F)F as the compound, how does the “Percent Effect” value read?
The value was -7.716%.

How did the “Percent Effect” value turn out when COc1ncccc1CN1CC[C@H]2O[C@H](c3nnc(C)o3)CC[C@H]21 was run?
The value was -0.9405%.

How did the “Percent Effect” value turn out when Cc1cccc(CN2CC[C@@H]3[C@@H]2CCN3C(=O)Cc2ccsc2)n1.O=C(O)C(F)(F)F.O=C(O)C(F)(F)F was run?
The value was 119.7%.

For O=C(c1cccnc1)N1CCO[C@@H]2CNC[C@@H]21, which “Percent Effect” value is on record?
Its value is 100.8%.

c1ccc(NC[C@@H]2CCC[C@@H]3CN(Cc4csnn4)C[C@@H]32)nc1 was tested. Which “Percent Effect” value did it give?
Its value is 5.24%.

Which “Percent Effect” value does the source give for Cc1ccccc1CC(=O)N1CCN(C2CCOC2=O)CC1 (centres undefined) here?
Its value is 5.646%.
